The values below come from PubChem BioAssay (Tox21).

SMILES strings stand for the structures. “And” between values parts separate entries of the source, which are not always exact repeats. Equal values may be shown once. Inconclusive results are not listed. Entries that show only a call come without a potency. The source made the active and inactive calls. Calls come from the whole dose curve; as a rule, active = well fitted cell-killing curve with a large enough effect in the repeat runs; inconclusive = weak or mixed curves, or effect the other way; inactive = flat fitted curve, though single readings scatter.
Potency is the fitted concentration of half-maximal effect.

A short description of the test: qHTS assay to identify small molecule antagonists of the androgen receptor (AR) signaling pathway using the MDA cell line - cell viability counter screen (AID 743041; note: nearly all actives have a fitted effect of over 45% in size). The note with it: MDA-kb2 viability, CellTiter-Fluor, 16 h, cells co-treated with R1881 androgen agonist; series mostly up to 70.3 µM. The source says: National Center for Advancing Translational Sciences [NCATS]
NIH Chemical Genomics Center [NCGC]
U.S. Environmental Protection Agency [EPA]
National Institutes of Environmental Health Sciences [NIEHS]
National Toxicology Program [NTP]
U.S. Food and Drug Administration [FDA]
Androgen receptor (AR), a nuclear hormone receptor, plays a critical role in AR-dependent prostate cancer and other androgen related diseases. Endocrine disrupting chemicals (EDCs) and their interactions with steroid hormone receptors like AR may cause disruption of normal endocrine function as well as interfere with metabolic homeostasis, reproduction, developmental and behavioral functions. To identify the compounds that inhibit AR signaling, MDA-kb2 AR-luc cell line (from ATCC, deposited by Wilson et al.) was used to screen the Tox21 10K compound library. MDA-kb2 AR-luc cell line is human breast carcinoma cell line that was stably transfected with a luciferase reporter gene under control of the MMTV promoter containing response elements for both androgen receptor (AR) and glucocorticoid receptor (GR). The cytotoxicity of the Tox21 compound library against the MDA-kb2 AR-luc cell line was tested in parallel by measuring the cell viability using CellTiter-Fluor assay (Promega, Madison, WI) in the same wells.
Tox21 Assay Protocol Summary:
MDA-kb2 AR-luc cells were dispensed at 3,000 cells/4 uL/well of culture medium into white wall/solid-bottom 1536-well plates using a Multidrop Combi (ThermoFisher Scientific, Waltham, MA) dispenser. After the assay plates were incubated at a 37C and 0% CO2 for 5 hr, 23 nL of compounds dissolved in DMSO, positive controls or DMSO only was transferred to the assay plate by a Pintool station (Kalypsys, San Diego, CA), followed by addition of 1 uL of agonist (R1881) in culture medium using a Bioraptr Flying Reagent Dispenser (FRD) workstation (Beckman Coulter, Indianapolis, IN, USA). The plates were incubated at a 37C and 0% CO2 for 16 h. After 15.5 h incubation, 1uL of CellTiter-Fluor reagent (Promega) was added using a Bioraptr FRD to each plate for measuring cytotoxicity. The fluorescence intensity was quantified on a ViewLux plate reader (PerkinElmer, Shelton, CT) following 30 min incubation at 37C and 0% CO2.
Background: Quantitative high-throughput screening tests each substance at several concentrations.
As to `Nc1nc(N)nc(Cl)n1`, the Potency entry was “inactive”. Turning to `COP(=S)(OC)Oc1ccc([N+](=O)[O-])c(C)c1`, the Potency result is “inactive”.

Consider `COC(=O)C(C)N(C(=O)c1ccco1)c1c(C)cccc1C` (stereo not given), for which the Potency entry is “inactive”.

Consider `Oc1ccc2[nH]cc(CCCCN3CC=C(c4ccccc4)CC3)c2c1`, for which the Potency result is “inactive”. For `CC(O)C(=O)[O][Hg][c]1ccccc1` (stereo not given) the value was 4.86 µM (active); for `Oc1cccc(Cl)c1Cl`, “inactive”.

For `[Cl-].[Cl-].[Cl-].[Yb+3]`, the Potency entry was “inactive”. For `CSC1=N[C@@](C)(c2ccccc2)C(=O)N1Nc1ccccc1` the value was 48.6 µM (active); for `c1csc(-c2ccc(-c3cccs3)s2)c1`, “inactive”; for `COc1ccc2[nH]cc(CCN(C(C)C)C(C)C)c2c1`, “inactive”. Then `[Cl][Hg][c]1ccccc1`, with 3.44 µM (active); and `CC(C)C(Nc1ccc(C(F)(F)F)cc1Cl)C(=O)OC(C#N)c1cccc(Oc2ccccc2)c1` (stereo not given), with “inactive”; and `COCCC#N`, with “inactive”. For `O.O.O.O.O.O.O=S(=O)([O-])[O-].[Ni+2]` the value was “inactive”; for `CC(=O)[O][Pb]([c]1ccccc1)([c]1ccccc1)[c]1ccccc1`, 1.72 µM (active). Take `[C-]1=CC=CC1.[Cl][Zr+2][Cl].c1cc[cH-]c1`: the Potency result is “inactive”. For `O=C(Nc1ccc(F)cc1F)c1cccnc1Oc1cccc(C(F)(F)F)c1` the value was “inactive”; for `CCOP(=O)(Sc1ccccc1)Sc1ccccc1`, “inactive”. As to `N#Cc1ccc(N(CC(N)=O)CC(F)(F)F)cc1C(F)(F)F`, the Potency entry is “inactive”. For `[O]=[Cr](=[O])([OH])[O][Cr](=[O])(=[O])[OH]` the value was “inactive”; for `C[C@]12C/C(=C/O)C(=O)C[C@@H]1CC[C@@H]1[C@@H]2CC[C@@]2(C)[C@H]1CC[C@]2(C)O`, “inactive”. On to `CC(C)=CC1C(C(=O)OC(C#N)c2cccc(Oc3ccccc3)c2)C1(C)C` (stereo not given), for which the Potency result is “inactive”. For `CNC(=O)O/N=C(\C)C(C)S(C)(=O)=O` (stereo not given) the value was “inactive”. For `CCNc1nc(NC(C)C(C)C)nc(SC)n1` (stereo not given), the Potency result was “inactive”. Then `CNC(C)(C)Cc1ccccc1`, with “inactive”; and `ClC(Cl)C(Cl)(Cl)Cl`, with “inactive”; and `C[C@H]1[C@H](c2ccc(Cl)cc2)SC(=O)N1C(=O)NC1CCCCC1`, with “inactive”.

Regarding `S=C=Nc1ccccc1`, the Potency result was “inactive”. Regarding `CCCCN(CCCC)C(=S)S`, the Potency entry is “inactive”. Then `CCCN`, with “inactive”; and `Brc1cccc(-c2ccccc2)c1`, with “inactive”; and `CNN`, with “inactive”.

In the case of `CCC(C)Nc1c([N+](=O)[O-])cc(C(C)(C)C)cc1[N+](=O)[O-]` (stereo not given), the Potency entry is “inactive”. `CC(=O)[O][Sn]([c]1ccccc1)([c]1ccccc1)[c]1ccccc1`: the Potency is 5.45 µM (active).

`CN(C)C(=S)SSC(=S)N(C)C`: the Potency was 393 nM (active) and 269 nM (active) and 154 nM (active). For `CC[C@H](C)[C@H]1O[C@]2(C=C[C@@H]1C)C[C@@H]1C[C@@H](C/C=C(\C)[C@@H](O[C@H]3C[C@H](OC)[C@@H](O[C@H]4C[C@H](OC)[C@@H](NC)[C@H](C)O4)[C@H](C)O3)[C@@H](C)/C=C/C=C3\CO[C@@H]4[C@H](O)C(C)=C[C@@H](C(=O)O1)[C@]34O)O2` the value was 21.7 µM (active); for `CC(=O)O.CC(=O)O.CC(=O)O.CC(=O)O.CC(=O)O.CC(=O)O.CC(=O)O.O.O.[Cr].[Cr].[Cr]`, “inactive”. Then `S=C=NCCc1ccccc1`, with “inactive”.

Turning to `CC1CCCC1`, the Potency result is “inactive”. Then `CCc1cccc(C)c1N(C(=O)CCl)[C@@H](C)COC`, with “inactive”.
